The results in this text go back to PubChem BioAssay AID493011 (Sanford-Burnham Center for Chemical Genomics, 2011).

About 1,400 (0.42%) of roughly 330,000 compounds were called active.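 How the source made its calls: active means at least 40% inhibition at 20 µM here, with at most 30% in a related deaminase screen; inactive means the rest.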 The sample as a whole holds a higher share of actives than the screen did.

Broadly, the inhibition is the drop in the measured response relative to a control, in per cent.

The target of the assay is DNA dC->dU-editing enzyme APOBEC-3A (Homo sapiens) (UniProt P31941). Briefly: APOBEC3A ssDNA deaminase inhibitors, primary screen, selectivity assay for APOBEC3G inhibitor project, biochemical, FAM/TAMRA oligo cleavage fluorescence (AID 493011).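 Further: plate controls were A3A with DMSO for no effect and wells lacking A3A enzyme for full effect.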 The conditions noted are these: recombinant A3A, FAM/TAMRA ssDNA deamination fluorescence; at 20 µM; hits give high values.
Chain of DNA dC->dU-editing enzyme APOBEC-3A (Homo sapiens) (P31941 whole entry, looked up): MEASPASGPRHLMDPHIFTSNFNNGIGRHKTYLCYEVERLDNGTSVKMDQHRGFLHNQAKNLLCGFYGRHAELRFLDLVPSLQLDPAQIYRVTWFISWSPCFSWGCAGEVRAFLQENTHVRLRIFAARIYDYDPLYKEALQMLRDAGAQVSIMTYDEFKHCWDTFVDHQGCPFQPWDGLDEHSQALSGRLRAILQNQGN
Take `CS(=O)(=O)NCc1ccc(C(=O)NCc2ccccc2)cc1`: the inhibition was -3.29% (inactive).

Turning to `COc1ccc(-c2noc(CCC(=O)N3CCN(c4cccc(C)c4)CC3)n2)cc1`, the inhibition was 3.55% (inactive).

Regarding `O=C(Nc1cccc(-c2nc3ccccc3[nH]2)c1)c1ccc(C(=O)Nc2cccc(-c3nc4ccccc4[nH]3)c2)cc1`, the inhibition was 52.5% (active).

Turning to `CCN(CC)c1ccc([N+](=O)[O-])cc1C(=O)O`, the inhibition is 3.17% (inactive).

Consider `Cc1c(C)c2ccc(OCC(=O)N3CCN(c4cccc(Cl)c4)CC3)cc2oc1=O`, for which the inhibition was 2.08% (inactive).

With `CC(C)c1ccc(C(=O)NCCCc2ccccc2)cc1`, the inhibition was -3.9% (inactive).

As to `CCN(CC(=O)Nc1cc(Cl)ccc1C)C(=O)Cn1c(=O)cnc2ccccc21`, the inhibition was 10.7% (inactive).

Regarding `O=C(N/N=C/C=C/c1ccccc1)C1CC1(c1ccccc1)c1ccccc1` (centres undefined), the inhibition is 1.87% (inactive).

With `CC(=O)NCc1ccc(-c2csc(NC(=O)CCCc3nc4ccccc4c(=O)[nH]3)n2)cc1`, the inhibition is 4.49% (inactive).

With `Cc1ccc(CCCOC(=O)C[N+]2(C)CCCC2)cc1`, the inhibition was 29.9% (inactive).

For the compound `O=C(NC1CC1)C1CCCN(C(=O)NC2CCCCC2)C1` (centres undefined), the inhibition is -2.29% (inactive).

Turning to `COc1ccccc1CNC(=O)COC(=O)c1sc(C)nc1C`, the inhibition was -1.57% (inactive).

In the case of `O=C(CN1CCOC1=O)N1CCCC(Nc2ccc(F)c(F)c2)C1` (centres undefined), the inhibition was -3.28% (inactive).

Regarding `O=C1c2cccc3cccc(c23)C(=O)N1CCCCCc1n[nH]c(=S)o1`, the inhibition was -1.78% (inactive).

For the compound `Cc1cnc(C(=O)OCC(=O)NCCCc2ccccc2)cn1`, the inhibition is -5.14% (inactive).

Regarding `COc1ccc(CCNC(=O)COC(=O)c2cnc(Cl)c(Cl)c2)cc1`, the inhibition was 4.13% (inactive).

As to `COc1ccc(C)cc1NC(=O)c1[nH]c(C)c(C(C)=O)c1C`, the inhibition is -4.64% (inactive).

For the compound `COc1ccccc1N(C)S(=O)(=O)c1ccc(Cl)c(C(=O)N2CCC(C(N)=O)CC2)c1`, the inhibition is 1.46% (inactive).

For the compound `CCN(CC(=O)N1CCCC1)S(=O)(=O)c1ccc(F)cc1`, the inhibition is -1.08% (inactive).

Consider `O=C(CN1C(=O)c2cccc3cccc(c23)C1=O)N1CCCCC1`, for which the inhibition is -1.16% (inactive).

As for `CCc1c(C)nc2ncnn2c1N1CCC(C(=O)NCc2ccc3c(c2)OCO3)CC1`, the inhibition was 2.23% (inactive).

With `COc1ccc(/C=C/C(=O)OCC(=O)NCc2cccs2)cc1OC`, the inhibition is 2.47% (inactive).

For `CSc1nnc(-c2ccncc2)n1CCCN1CCCC1=O`, the inhibition is 63% (active).

With `COc1cccc(N2CCN(c3ccc4nnc(CCC(=O)N5CCN(C)CC5)n4n3)CC2)c1`, the inhibition is -4.98% (inactive).

Regarding `COc1ccccc1CN1CCN(C(c2ccccc2)c2ccccc2)CC1`, the inhibition is -1.76% (inactive).

Regarding `O=C(c1n[nH]c2c1CCC2)N1CCCC(Nc2cccc(F)c2)C1` (centres undefined), the inhibition is -3.42% (inactive).

For `C[N+](C)(CCCCCC[N+](C)(C)CCCN1C(=O)c2cccc3cccc(c23)C1=O)CCCN1C(=O)c2cccc3cccc(c23)C1=O`, the inhibition was 46% (active).

On to `CC(=O)c1ccc(N=C2SCCCN2C(=O)C2CCCCC2)cc1`, for which the inhibition was 4.36% (inactive).

`COc1ccc(C)cc1NC(=O)CN1c2cccc3cccc(c23)S1(=O)=O`: the inhibition is -2.73% (inactive).

For the compound `CC(=O)c1c(C)n(-c2ccc(N(C)C)cc2)c2ccc(OCC(N)=O)cc12`, the inhibition is -1.38% (inactive).

For `C=CC1=C(C(=O)O)N2C(=O)[C@@H](NC(=O)/C(=N\OCC(=O)O)c3csc(N)n3)[C@H]2SC1`, the inhibition is 13.4% (inactive).

`CC(/C=C/c1ccccc1)=N\NC(=O)C1CC1(C)c1ccccc1` (centres undefined): the inhibition was 59.5% (active).

In the case of `CSc1ccccc1NC(=O)c1cnc2sc(C)cn2c1=O`, the inhibition was 0.854% (inactive).

As to `CC(=O)c1sc2nc(SCC(=O)N3CCCCC3)[nH]c(=O)c2c1C`, the inhibition is 2.37% (inactive).

For `O=C(CN1C(=O)NC2(CCOc3ccccc32)C1=O)Nc1cccc([N+](=O)[O-])c1` (centres undefined), the inhibition is 6.58% (inactive).

For the compound `COc1ccc2[nH]c(C)c(CCN(Cc3cccs3)C(=S)Nc3ccccc3OC)c2c1`, the inhibition is -5.52% (inactive).

In the case of `C[N+](C)(C)CCOP(=O)([O-])OC[C@H](O)CO`, the inhibition is -3.05% (inactive).

Turning to `Cc1ccc(C(=O)N/N=C/c2cccc3ccccc23)cn1`, the inhibition was -4.44% (inactive).

In the case of `CCN1C(=O)N[C@@H](c2ccccc2)C(C(=O)OC)=C1C`, the inhibition is 4.12% (inactive).

Turning to `CC(=O)Nc1ccc(NC(=O)C2CCCN(S(=O)(=O)c3ccc(Cl)cc3)C2)cc1` (centres undefined), the inhibition is 94.5% (active).

As for `Cc1cccc(C(=O)NCC(=O)OCC(=O)N(C)CC(=O)Nc2ccccc2Cl)c1`, the inhibition was -1.62% (inactive).

Take `CC(C)c1ccc(NC(=O)C2CCCN(S(=O)(=O)c3cccnc3)C2)cc1` (centres undefined): the inhibition was 3.03% (inactive).

Consider `Cc1csc(SCC(=O)Nc2sccc2C#N)n1`, for which the inhibition is 67.3% (active).

For the compound `CCCc1nc(-c2cc3cc(C)ccc3[nH]c2=O)no1`, the inhibition is 40.2% (active).

As to `CC(C)Oc1ccc(C(CC(=O)N2CCOCC2)C(C)C)cc1` (centres undefined), the inhibition is 2.91% (inactive).

As to `Cc1cc2c(cc1C)[n+](C)cn2CC(O)COCC1CC=CCC1` (centres undefined), the inhibition was 46.1% (active).

Take `Nc1ccc(C(=O)NCc2ccccc2)cc1`: the inhibition was 5.23% (inactive).

With `CNc1ccc([N+](=O)[O-])cc1C(=O)O`, the inhibition is 43.2% (active).

As to `CS(=O)(=O)c1ccc2c(c1)SC1=NC(=O)/C(=C/c3ccco3)C(=N)N12`, the inhibition was 41.6% (active).

As for `O=C(COC(=O)c1cnc(Cl)c(Cl)c1)NCc1ccco1`, the inhibition is 50.6% (active).

As for `COc1cccc(NC(C)=[N+](C)CCNS(=O)(=O)c2ccc(Cl)cc2)c1`, the inhibition was 52.2% (active).

Consider `COc1cccc(NC(=O)CN(C)C(=O)/C=C/c2cc(OC)ccc2OC)c1`, for which the inhibition was -6.53% (inactive).

On to `C/C(=C\c1ccco1)CN1CCC(N2CCC(C(=O)N3CCOCC3)CC2)CC1`, for which the inhibition was -1.12% (inactive).

Consider `O=C(NNC(=O)c1cnccc1C(F)(F)F)c1ccc(Cl)cc1`, for which the inhibition is -3.45% (inactive).

Take `Cc1cc2c(=O)n(CC(=O)NCC(=O)Nc3ccc(C(C)C)cc3)cnc2s1`: the inhibition was -11.2% (inactive).

Take `COCCCn1c(Cc2csc(Nc3cccc(Cl)c3)n2)nnc1SCC(=O)OC1CCCCC1`: the inhibition was 50.4% (active).

`O=c1c2ccccc2c(-c2ccccc2)nn1-c1ccccn1`: the inhibition was 0.978% (inactive).

As for `Cc1ccc(C(=O)N/N=C\c2cc(Br)c(Br)o2)cn1`, the inhibition was 44.2% (active).

Regarding `O=C(NC1(C(F)(F)F)NC(=O)N(Cc2cccnc2)C1=O)c1ccccc1Cl` (centres undefined), the inhibition was 0.863% (inactive).

As to `CCc1ccc(S(=O)(=O)Nc2cc3c(cc2N2CCCCC2)n(C)c(=O)c(=O)n3C)cc1`, the inhibition is -6.54% (inactive).

Take `O=C(O)C(F)(F)C(NCc1ccccc1)c1ccccc1` (centres undefined): the inhibition is -9.23% (inactive).

Take `COc1cccc(NC(=O)CCNS(=O)(=O)c2ccc3c(c2)oc(=O)n3C)c1`: the inhibition was -2.44% (inactive).

In the case of `COC(=O)c1ccc(NC(=O)CSc2nnc(Cc3cccn3C)n2-c2ccc(F)cc2)cc1`, the inhibition was -0.405% (inactive).

Regarding `CC(=O)Nc1ccc(NC(=O)CSc2nnc(C3CC3)n2-c2ccccc2)cc1`, the inhibition was 10.5% (inactive).

As for `CC(=O)NNc1cc(=O)c2c(=O)n(C)c(=O)n(C)c2[nH]1`, the inhibition was 2.94% (inactive).

For `CCCc1ccc(OCc2ccc(C(=O)N/N=C/c3cccc([N+](=O)[O-])c3)o2)c(OC)c1`, the inhibition is 2.99% (inactive).

For `COc1cc(C(CCN2CCN(c3ccccc3)CC2)c2c(OC)cc(OC)c3ccc(=O)oc23)cc(OC)c1OC` (centres undefined), the inhibition is -5.74% (inactive).

As to `CC(C)CNC(=O)C(=O)NCc1ccccc1`, the inhibition was 6.28% (inactive).

On to `CC(=O)c1ccc(NC(=S)N(Cc2ccccc2)C(C)C2CC2)cc1` (centres undefined), for which the inhibition was 0.493% (inactive).

In the case of `O=C(C[n+]1cc(Br)cc2ccccc21)c1ccc(F)cc1`, the inhibition was -1.32% (inactive).

As to `O=C(NCCCNCc1ccccc1)c1ccc(/C=N/O)nc1`, the inhibition was 0.078% (inactive).

Turning to `CC1CCCCC1NC(=O)NC(=O)COC(=O)C1=NN(c2ccccc2)C(=O)CC1` (centres undefined), the inhibition is 1.05% (inactive).

Consider `C[N+]1(CC(O)COc2ccccc2)CCN(C(=O)c2ccc([N+](=O)[O-])cc2)CC1` (centres undefined), for which the inhibition is 67.8% (active).

For the compound `COc1ccc(-c2cc(C(=O)N/N=C/c3cccnc3)c3ccccc3n2)c(OC)c1`, the inhibition is 1.62% (inactive).

On to `CCOC(=O)c1ccc(NC(=O)CSc2ncccn2)cc1`, for which the inhibition was 66.1% (active).

Take `COc1ccc(-c2ocnc2C(=O)Nc2ccc3c(c2)CCC3)cc1`: the inhibition is -0.367% (inactive).

As for `CN(C)S(=O)(=O)c1ccc(N2CCCC2)c(C(=O)Nc2cccc(F)c2)c1`, the inhibition is -1.6% (inactive).

Turning to `CCO[C@H]1OC(C(=O)N2CCN(Cc3ccccc3)CC2)=C[C@@H](c2cn(C(C)=O)c3ccccc23)[C@@H]1CCCO`, the inhibition was -2.14% (inactive).

`Cc1ccc(N/N=C2\COC(C)(C)CC2=O)cc1`: the inhibition is -3.88% (inactive).

As for `CCn1c(CNC(=O)c2ccco2)nnc1SCC(=O)Nc1cccc(F)c1`, the inhibition was 0.913% (inactive).

Regarding `O=C(Nc1ccccc1N1CCOCC1)c1ccc(OCc2cscn2)cc1`, the inhibition was 3.65% (inactive).

As to `CC1(C)CC(=O)C(N=Nc2ccc(S(=O)(=O)N3CCCCCC3)cc2)=C(O)C1`, the inhibition is -0.085% (inactive).

Consider `CC1=NN(C(=O)CCCc2ccccc2)C(O)(C(F)(F)F)C1` (centres undefined), for which the inhibition was -5.39% (inactive).

In the case of `CCCCNC(=O)N1CCCC(N(C)CCc2ccc(OC)c(OC)c2)C1` (centres undefined), the inhibition is -3.11% (inactive).

Take `CCS(=O)(=O)c1ccc2c(c1)N(S(=O)(=O)c1ccccc1)CC(C(=O)O)O2` (centres undefined): the inhibition was 1.33% (inactive).

As to `O=C(COC(=O)Cc1ccccc1F)NNC(=O)c1ccc(Cl)cc1`, the inhibition was 2.91% (inactive).

Take `CC1=NN(C(=O)CCc2ccccc2O)C(O)(C(F)(F)F)C1` (centres undefined): the inhibition is 54.8% (active).

As to `N#Cc1c(NC(=O)c2ccc(N3CCOCC3)c([N+](=O)[O-])c2)sc2c1CCCC2`, the inhibition is 2.01% (inactive).

For `Cc1ccc(-c2ccc(=O)n(CC(=O)NCCCN3CCCCC3)n2)cc1`, the inhibition was -1.5% (inactive).
